Results taken from PubChem BioAssay AID485317 (Broad Institute, 2010).
In all, about 290,000 compounds went through this assay and about 11,000 (3.8%) were called active. The sample as a whole holds a higher share of actives than the screen did. A number with no mark means an inactive call.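 Rule for the calls: active = mean replicate inhibition above about 79%, with every replicate also reaching it (limit read from the data); inconclusive = only one of the two criteria met; inactive = mean below limit and not every replicate reaching it.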

Target: FAD-linked sulfhydryl oxidase ALR (Homo sapiens) (UniProt P55789)
Sequence (P55789 whole entry, looked up): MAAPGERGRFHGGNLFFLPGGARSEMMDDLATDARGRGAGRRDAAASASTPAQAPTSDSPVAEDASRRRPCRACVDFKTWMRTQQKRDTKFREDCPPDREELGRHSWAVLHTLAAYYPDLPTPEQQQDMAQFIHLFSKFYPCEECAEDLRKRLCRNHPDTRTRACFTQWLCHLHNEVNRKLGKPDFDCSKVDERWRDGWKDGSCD
Test: inhibitors of human ALR sulfhydryl oxidase, primary screen, biochemical, H2O2 detection, HRP-luminol luminescence, single point (AID 485317)
Settings: purified ALR, DTT oxidation, active compounds read high, concentration not given here

Row | Compound | inhibition
1 | Cc1ccc2nc(/C(C#N)=C\c3ccc(OC(=O)c4cccs4)cc3)[nH]c2c1 | -13.7%
2 | COc1cc(C(C)=O)ccc1OC(C)C(=O)Nc1ccc(S(=O)(=O)N2CCCC2)cc1 (stereo unspecified) | -9.52%
3 | Cc1cc(C)cc(NC(=O)CSCc2cnn(-c3ccccc3)c2-n2cccc2)c1 | -4.84%
4 | NS(=O)(=O)c1ccc(NC(=O)COC(=O)CCc2c[nH]c3ccccc23)cc1 | 23.6%
5 | CN(C)CCCN(C(=O)c1ccc(S(=O)(=O)N2CCCCCC2)cc1)c1nc2cc3c(cc2s1)OCCO3 | -4.06%
6 | CCOC(=O)c1cccc(NC(=O)CCc2nnc3ccc(N4CCOCC4)nn23)c1 | 26.9%
7 | O=C(CSc1nc(Nc2ccccc2)nc(N2CCOCC2)n1)Nc1cc(Cl)ccc1O | -0.209%
8 | CCC(CO)Oc1cc(NC(=O)c2cccc3ccccc23)c2ncn(C(C)C)c2c1 (stereo unspecified) | -21.2%
9 | Fc1ccc(NC(=S)N2CCc3[nH]c4ccccc4c3C2)cc1 | 3.4%
10 | O=C(Nc1ccccc1N1CCCCC1)c1ccc2nccnc2c1 | -6.64%
11 | Cc1cc(=O)oc2cc(NC(=O)C(C)Oc3ccccc3)ccc12 (stereo unspecified) | -2.52%
12 | CC(=O)c1ccc(N2CCN(C(=O)CCc3ccccc3)CC2)cc1 | 16.1%
13 | CCCCN(CC)CCCNC(=O)c1ccc(CSc2nc3ccncc3[nH]2)cc1 | 98.4% (active)
14 | COc1cc(CC(=O)Nc2nc(-c3ccc(F)c(F)c3)cs2)cc(OC)c1OC | 0.225%
15 | CCNC(=O)CSc1nc(-c2ccccc2)cs1 | -7.87%
16 | Cc1ccc(C)c(OCC(=O)NNC(=O)C2CCC2)c1 | -3.99%
17 | Cc1cc(C(=O)O)ccc1[N+](=O)[O-] | -8.6%
18 | O=C(C[C@@H]1C/C=C\CCC(=O)OC[C@@H]2CCCN2C1=O)NCCO | 2.95%
19 | Cc1cccc(NC(=O)c2nc(S(=O)(=O)Cc3ccccc3)ncc2Cl)c1 | 4.68%
20 | COc1ccc(C(=O)NCc2ccc(C)cc2)cc1S(=O)(=O)N1CCCC1 | -2.12%
21 | O=c1c2ccccc2ccc2ccc(P(=O)(O)O)cc12 | -13.1%
22 | Cc1ccc(CNC(=O)CC(NC(=O)c2ccccc2)c2ccccc2)cc1 (stereo unspecified) | 1.43%

Row | Compound | inhibition
23 | O=C(CN1C(=O)C2C3CCC(C3)C2C1=O)Oc1ccc2ccccc2c1 (stereo unspecified) | -1.46%
24 | COC(=O)c1ccc(-c2c(-c3ccccc3)ncc3cc(OC)c(OC)cc23)cc1 | 1.43%
25 | CC1=NN(C(=O)c2ccc(Br)cc2)C(O)(c2ccccc2)C1 (stereo unspecified) | 82.1% (active)
26 | Cc1ccc(-c2csc(-c3cc(C)on3)n2)cc1 | -0.833%
27 | C=CCc1cc(S(=O)(=O)c2ccc(O)c(CC=C)c2)ccc1O | 87.7% (active)
28 | CC(=O)Nc1ccc(NC(=O)CSCc2cnn(-c3ccccc3)c2-n2cccc2)cc1 | 98.3% (active)
29 | COc1ccc(NC(C)=O)cc1NC(=O)CN1CCN(c2ccccn2)CC1 | -9.42%
30 | CC(C)(C)NC(=O)CSC(=Nc1ccccc1F)NC#N | 98.7% (active)
31 | O=C(NCc1ccncc1)c1ccc(NS(=O)(=O)c2cccc([N+](=O)[O-])c2)cc1 | -17.6%
32 | Cc1ccc2nc(NC(=O)CSc3nc(=O)n(CCCN(C)C)c4c3CCC4)sc2c1 | 97.3% (active)
33 | COC(=O)c1nc(NC(=O)c2ccccc2)n[nH]1 | 97.4% (active)
34 | COc1cccc(NC(=O)NCc2ccc(F)cc2)c1 | -2.14%
35 | NC1=NC(c2ccc([N+](=O)[O-])cc2)N(c2ccc(F)cc2)C(N)=N1 (stereo unspecified) | -1.48%
36 | CCOc1ccc(NC(=O)CN(C)C(=O)COc2cccc(CC)c2)cc1OCC | -14.9%
37 | O=C(Nc1cc(S(=O)(=O)N2CCOCC2)ccc1N1CCOCC1)c1c(F)cccc1Cl | 0.0766%
38 | Cc1ccc(CNC(=O)c2ccc(CS(=O)Cc3cccc(Cl)c3)o2)cc1 (stereo unspecified) | 92.3% (active)
39 | Cc1cc(OCC(=O)N(C)c2c(N)n(Cc3ccccc3)c(=O)[nH]c2=O)c(C(C)C)cc1Cl | -4.09%
40 | O=C(CN1CCN(S(=O)(=O)c2cccc(Cl)c2)CC1)N1CCCCC1 | 14.4%
41 | Nc1nc(SCC(=O)NNc2c(Cl)cc(Cl)cc2Cl)n[nH]1 | 95.6% (active)
42 | O=C(Nc1ccon1)c1nc[nH]c1C(=O)NCc1ccccc1 | -9.59%
43 | COC(=O)C1CCN(C(=O)COC(=O)c2cc(S(=O)(=O)N3CCOCC3)ccc2C)CC1 | -15.3%
44 | O=C(Nc1ccccc1Cl)Nn1cnnc1 | -11.5%

Row | Compound | inhibition
45 | O=C(c1ccncc1)N1CCN(S(=O)(=O)c2cccc([N+](=O)[O-])c2)CC1 | -48.9%
46 | Cc1ccccc1C(=O)NCC(c1ccco1)N1CCc2ccccc21 (stereo unspecified) | 27%
47 | O=C(c1cc(-c2ccco2)nc2ccccc12)N(Cc1nnc(-c2ccc(Cl)cc2)o1)C1CC1 | 2.44%
48 | Cc1cc(C)nc(S/C=C/C(=O)c2ccccc2)n1 | 18.2%
49 | CCn1c(SC(C)C(=O)Nc2ccc(N3CCOCC3)cc2)nnc1-c1ccco1 (stereo unspecified) | 46.7%
50 | COc1ccccc1CSc1ncc(-c2ccc([N+](=O)[O-])cc2)[nH]1 | -12.3%
51 | CN(C)CCn1c2c(c(SCC(=O)NCc3ccccc3)nc1=O)CCC2 | -45.9%
52 | O=C(Nc1cc(S(=O)(=O)N2CCCCC2)ccc1Cl)C1COc2ccccc2O1 (stereo unspecified) | 0.363%
53 | O=C(CN1C(=O)NC2(CCOc3ccccc32)C1=O)Nc1cccc([N+](=O)[O-])c1 (stereo unspecified) | 13.9%
54 | CCOc1ccc(-c2ccc(SCC(=O)N3CCOCC3)nn2)cc1 | -5.59%
55 | Cc1ccc(N2CC(C(=O)Nc3cc(Cl)ccc3-n3cncn3)CC2=O)cc1 (stereo unspecified) | -10%
56 | CC(OC(=O)CCCc1c[nH]c2ccccc12)C(=O)Nc1ccc(S(N)(=O)=O)cc1 (stereo unspecified) | 81.6% (active)
57 | Fc1ccc(-c2ccc(-c3nn4c(-c5ccco5)nnc4s3)o2)cc1 | 98.5% (active)
58 | O=C(COC(=O)COc1ccccc1F)Nc1cccc(S(=O)(=O)N2CCCCC2)c1 | -10.2%
59 | C[C@H](NS(=O)(=O)c1ccc(Cl)cc1)C(=O)OCC(=O)N1CCOCC1 | -3.05%
60 | FC(F)(F)c1nc2ccccc2nc1N/N=C/c1ccc(Cl)cc1 | -14.4%
61 | CCN(CC(=O)Nc1ccc(NC(C)=O)cc1)C(=O)CSC(=S)N1CCCC1 | -0.0599%
62 | CCn1c(SCC(=O)Nc2ccc(S(=O)(=O)Nc3onc(C)c3C)cc2)nnc1-c1ccccc1 | 53.3%
63 | O=C(CSc1ccc(-c2ccco2)nn1)NCc1ccc2c(c1)OCO2 | 3.65%
64 | CCNc1nc(NCC)nc(N/N=C/c2ccc(O)c(OC)c2)n1 | 99.1% (active)
65 | CC1CCCCC1NC(=O)Cn1c(=O)cnc2ccccc21 (stereo unspecified) | -5.91%
66 | Cc1cccc(C)c1Nc1nnc(SCC(=O)NCCCN2CCCC2=O)s1 | 3.02%

Row | Compound | inhibition
67 | O=c1[nH]nc(CSCc2ccccc2Cl)[nH]1 | -8.43%
68 | CC(C)Cc1nc(N2CCOCC2)c(C#N)c2c1CCC2 | -5.9%
69 | O=C(CN1C(=O)NC2(CCCC2)C1=O)OCCOc1ccc(F)cc1 | -0.86%
70 | Cc1ccnc(SCC(=O)Nc2cccc(S(=O)(=O)N3CCOCC3)c2)n1 | -3.28%
71 | COC(=O)c1c(-c2ccsc2)oc2ccc(-c3cc(OC)c(OC)c(OC)c3)cc12 | -1.82%
72 | O=C1CCCCC1Sc1ccc(Cl)cc1[N+](=O)[O-] (stereo unspecified) | -27.8%
73 | COc1cc(C2C(C(=O)c3cccs3)=C(O)C(=O)N2CCN2CCOCC2)ccc1OCCC(C)C (stereo unspecified) | -0.637%
74 | O=C(/C=C/c1ccc([N+](=O)[O-])cc1)NCCSCc1ccco1 | 98.4% (active)
75 | CC(=O)Nc1ccc(NC(=O)CSc2nnnn2C2CCCCC2)cc1 | -20.6%
76 | O=C(N/N=C/c1ccccn1)c1cccnc1 | -5.07%
77 | O=[N+]([O-])c1cccc(Nc2c3ccccc3nc3ccccc23)c1 | -6.1%
78 | COc1ccc(-c2nc3c(s2)CCc2onc(-c4ccc(Br)cc4)c2-3)cc1 | -11%
79 | NC(=O)c1c(NC(=O)CSc2nc(N)cc(=O)[nH]2)sc2c1CCCC2 | 36%
80 | CC(C)(C)OC(=O)C[C@@H]1C/C=C\C[C@@H](CC(=O)N(CCO)Cc2ccccc2)C(=O)N[C@H](Cc2ccccc2)COC1=O | -5.13%
81 | C[C@H](CO)N1C[C@H](C)[C@@H](CN(C)C(=O)NC2CCCCC2)Oc2ccc(NC(=O)c3ccncc3)cc2C1=O | -4.41%
82 | O=C(CN1C(=O)CSC1=O)N1CCCC(Nc2ccc(F)cc2)C1 (stereo unspecified) | 99.1% (active)
83 | Nc1ccc(-c2sc(N)nc2-c2ccccc2)cc1 | 99% (active)
84 | Nc1nnc(SCC(=O)Nc2ccc3nc(SCC(=O)Nc4ccccc4)sc3c2)s1 | -42%
85 | Cn1c(SCC(=O)Nc2nccs2)nnc1-c1cccnc1 | 2.9%
86 | O=c1cc(CO)oc(C(Nc2cccc(C(F)(F)F)c2)c2ccccn2)c1O (stereo unspecified) | 52.2%
87 | O=C(O)CCC(=O)Nc1ccc(N2CCOCC2)cc1 | -4.54%
88 | CC1=C(C(=O)NC2CC(C)(C)Cc3c2cnn3-c2ccc(C)cc2)OCCO1 (stereo unspecified) | -16.8%

Row | Compound | inhibition
89 | CCOC(=O)c1c(-c2cccc(N)c2)cn2ccccc12 | 99% (active)
90 | COc1ccc2cc(C3=CC(=O)C[C@H](c4ccc5c(c4)OCO5)C3)ccc2c1 | 0.243%
91 | COc1ccc(NC(=O)CSc2ncnc3[nH]ncc23)cc1 | 98.6% (active)
92 | COc1cc(N)c(Cl)cc1C(=O)OCC(=O)c1ccc2c(c1)NC(=O)CO2 | 1.9%
93 | CC(=O)NC1CC2CCCC(C1)N2CC(=O)Nc1ccccc1 (stereo unspecified) | -9.69%
94 | C=CCn1c(SCc2ccc(C(=O)NCCO)cc2)nc2ccccc2c1=O | 98.7% (active)
95 | Cc1cccc(-c2nc(CS(=O)CC(=O)NC(C)CCc3ccccc3)c(C)o2)c1 (stereo unspecified) | 92% (active)
96 | Cc1ccccc1N1CC(C(=O)Nc2ccc(S(=O)(=O)N3CCCC3)cc2)CC1=O (stereo unspecified) | -9.58%
97 | COc1ccc(-c2csc(NC3OC(=O)c4ccccc43)n2)cc1 (stereo unspecified) | 22.4%
98 | COc1ccccc1-c1nn(Cc2ccccc2)cc1C(=O)N1CCN(c2ncccn2)CC1 | 1.87%
99 | COc1cccc(NCCC(=O)c2cccc([N+](=O)[O-])c2)c1 | 97.4% (active)
100 | CCC(CO)Oc1cc(NC(=O)c2ccc(Cl)cc2)c2ncn(C(C)C)c2c1 (stereo unspecified) | -2.2%
101 | CCc1noc(C)c1C(=O)Oc1ccc(N(C)S(=O)(=O)c2ccc(C)c(C)c2)cc1 | 22.1%
102 | N#CC1(NC(=O)COC(=O)Cc2n[nH]c(=O)c3ccccc23)CCCCC1 | -18.6%
103 | COc1cc2ccccc2cc1C(=O)Nc1nc(C)c(C(C)=O)s1 | -3.67%
104 | O=C(/C=C/c1ccc(F)cc1)NC(=S)NNC(=O)c1cccnc1 | 91.2% (active)
105 | CN(C(=O)CN1C(=O)/C(=C/c2ccc(Cl)cc2)SC1=S)C1CCS(=O)(=O)C1 (stereo unspecified) | -8.19%
106 | O=C1Nc2ccccc2/C1=C/c1ccnc2ccccc12 | -5.03%
